TEAD-YAP block: TEAD-YAP interaction inhibition, primary screen, TEAD-YAP interaction inhibitor project, luminescence, HEK-TIYL cells; TEAD-Gal4/YAP UAS-luciferase luminescence; inhibition, % at 9.12 µM; 640,000 tested, 1.4% active; in the data active means inhibition above about 32%;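 further: 0% = median of test compound wells and 100% = reference inhibitor wells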
MITF inh: MITF inhibitors, primary screen, biochemical, AlphaScreen, human | Microphthalmia-associated transcription factor (Homo sapiens), O75030 | AlphaScreen MITF homodimerization, bead proximity signal | inhibition, % at 2.6 µM | 650,000 tested, 0.91% active; in the data active means inhibition above about 50%;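 further: 0% = vehicle wells with protein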
GPR151 ag: activators of human GPR151, primary screen, cell-based, PathHunter beta-arrestin, luminescence. PathHunter beta-arrestin GPR151 cells. activation, % at 11.2 µM. AID 1508602, 2020. G-protein coupled receptor 151 (Homo sapiens), Q8TDV0. 650,000 tested, 1% active; in the data active means activation above about 4.9%;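 further: 0% = median of compound wells and 100% = cells with positive control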
FBW7 act: FBW7 E3 ligase activators, primary screen, biochemical, AlphaScreen, human; AlphaScreen FBW7–phospho-cyclin E peptide binding, activator screen; 650,000 tested, 0.13% active; normalized activity (activation), % at 26.1 µM; in the data active means normalized activity above about 1.9%;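 further: purified mutant Fbw7 with reduced substrate affinity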
Target sequence (Q969H0 whole entry, looked up): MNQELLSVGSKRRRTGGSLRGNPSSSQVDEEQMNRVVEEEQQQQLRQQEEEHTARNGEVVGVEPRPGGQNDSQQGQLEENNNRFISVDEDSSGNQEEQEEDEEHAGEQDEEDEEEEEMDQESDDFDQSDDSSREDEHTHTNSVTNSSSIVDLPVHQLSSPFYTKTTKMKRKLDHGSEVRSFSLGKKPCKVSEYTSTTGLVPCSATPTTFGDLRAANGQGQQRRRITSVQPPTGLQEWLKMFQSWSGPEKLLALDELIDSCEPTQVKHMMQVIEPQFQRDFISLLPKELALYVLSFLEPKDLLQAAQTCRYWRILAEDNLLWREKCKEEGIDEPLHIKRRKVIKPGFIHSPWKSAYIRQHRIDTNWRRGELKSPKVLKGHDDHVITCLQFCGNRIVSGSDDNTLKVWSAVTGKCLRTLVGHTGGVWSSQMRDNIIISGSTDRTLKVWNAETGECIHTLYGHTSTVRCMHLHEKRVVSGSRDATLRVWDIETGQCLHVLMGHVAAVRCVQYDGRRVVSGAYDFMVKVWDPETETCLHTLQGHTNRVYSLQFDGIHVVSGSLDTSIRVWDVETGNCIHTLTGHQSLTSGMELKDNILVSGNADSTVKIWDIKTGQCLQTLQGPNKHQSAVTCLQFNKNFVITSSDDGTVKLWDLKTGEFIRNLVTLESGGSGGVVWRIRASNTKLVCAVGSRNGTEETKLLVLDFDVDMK
The depositor's hits bear a star; ! = not confirmed by another sample. Rows were chosen to be rich in hits. Some 3.5% of all compounds tested hit in one or more screens of this group.

SMILES	TEAD-YAP block	MITF inh	GPR151 ag	FBW7 act
CCOc1ccc(C(C)(N)CC(=O)OC)cc1 (configuration not stated)	2	1	-1	0
Cc1ccn2cc(-c3cc4ccccc4oc3=O)nc2c1	-23	4	-7	1
Cc1ccc(-n2cc(C(=O)Nc3ccc(Cl)cn3)c3ccccc3c2=O)cc1C	-4	1	-1	0
COc1ccccc1Nc1c2c(nc3ccccc13)CCC2	54*	4	0	-1
COc1cc(-c2nc3cnccn3c2NC2CCCC2)cc(OC)c1OC	32*	-1	1	0
Cc1ccnc(N2CCC(C(=O)Nc3ccccc3Br)CC2)n1	9	22	-1	2.1*
O=C(Nc1cc(-c2ccccc2Oc2ccc(F)cc2)ccn1)C1CCOC1 (configuration not stated)	26	22	3	1
O=C(O)C1Nc2c(C(=O)N3CCCC3)cccc2C2C=CCC12 (configuration not stated)	10	80*	0	-1
COc1ccc(-c2nnc(SCC(=O)NCc3cccs3)nc2-c2ccc(OC)c(OC)c2)cc1OC	56*	3	3	0
C=CCNC(=O)C(=O)NCCCO	4	17	-1	0
COc1ccc(C(=O)N(C)c2ccccc2)cc1	-3	12	3	0
Nc1ccc(-c2nc3ccccc3s2)cc1	51*	-8	-9	0
COc1ccc(CCN2C(=O)CC(C(=O)Nc3ccc(F)cc3)SC2=Nc2ccc(Cl)cc2)cc1OC (configuration not stated)	3	15	1	0
CCCc1[nH]n(-c2ccc(F)cc2)c(=O)c1C=NCCN1CCOCC1	4	2	3	0
CNC(=S)N/N=C\c1ccc([N+](=O)[O-])cc1	34*	2	-1	0
Cc1cc2cc3c(cc2c(C)n1)c1ccccc1n3C	63*	-8	-1	0
COc1ccc(NC2CCC(C)CC2)cc1OC (configuration not stated)	5	7	1	0
COc1ccc(CC(=O)NNC(=O)Nc2ccc(Cl)c(Cl)c2)cc1	-9	12	-1	0
CCOC(=O)C1=C(C)NC2=C(C(=O)C(C(=O)OC)C(C)C2)C1c1c(F)cccc1Cl (configuration not stated)	11	-5	0	0
COc1ccccc1NC(=O)c1c(NC(=O)Cc2ccccc2)sc2c1CCCC2	-11	-4	2	0
Nc1nc(NCCO)cc(Nc2ccncn2)n1	-9	4	1	0
COC(=O)c1cccc(C(=O)Oc2ccc(Br)cc2)n1	0	-1	1	0
O=C(O)CCC(=O)n1c(/C=C/c2ccccc2)nc2ccccc21	83*	-18	-9	0
O=C(/C=C/c1ccco1)NC(=S)Nc1ccc(NC(=O)c2ccco2)cc1	69*	27	-2	0
O=C(N/N=C\c1ccc(Br)cc1)c1cc([N+](=O)[O-])cc([N+](=O)[O-])c1	-3	3	-1	0
SMILES	TEAD-YAP block	MITF inh	GPR151 ag	FBW7 act
N#C/C(=C/c1ccc(-c2ccc([N+](=O)[O-])cc2)o1)C(N)=O	15	12	0	2.4*
O=C(Nc1ccc([N+](=O)[O-])cc1Cl)c1cc(Br)ccc1O	-70	5	1	0
Cc1nc(SCC(=O)N2CCCc3ccccc32)c2c(=O)n(C)c(=O)n(C)c2n1	6	-2	0	0
N=C1c2ccccc2CN1CC(=O)c1ccc(-c2ccccc2)cc1	80*	-6	-3	0
CNC(=O)c1ccccc1Nc1cc(NC(=O)Cc2c(Cl)cccc2Cl)ncc1C(F)(F)F	56*	12	-1	0
CCOc1ccc(-c2cc(C(=O)N/N=C/c3ccc(F)cc3)[nH]n2)cc1	41*	-6	-1	0
COc1ccc(C(=O)Nc2nc3ccc4sc(C)nc4c3s2)c(OC)c1	48*	17	0	1
O=[N+]([O-])c1cccc(NC(c2ccco2)c2ccc3cccnc3c2O)c1 (configuration not stated)	75*	82*	2	-2
Cc1cccc(/C=N/Nc2nncc3ccccc23)c1	67*	-6	-6	0
COc1ccc(SCCC(=O)N2CCN(c3nc4c(F)cccc4s3)CC2)cc1	2	-8	-1	0
N/C(=N\O)c1ccc(NC(=O)c2ccccn2)cc1	32*	3	-5	0
COc1cc(C(=O)Nc2ccccc2C(=O)Nc2cccc(C(=O)O)c2)cc(OC)c1OC	1	1	0	0
COc1ccc(OC)c(C(=O)c2oc3ccc(Br)cc3c2N)c1	49*	12	-1	0
O=C(NCCc1ccccc1)c1ccc(OC2CCN(C(=O)C3CC3)CC2)cc1	-10	-7	0	0
CCCOC(=O)c1cccc(NC(=O)COc2ccccc2Cl)c1	45*	4	-2	0
CCCCOC(=O)c1ccc(Nc2nc3ccccc3n3nnnc23)cc1	-15	14	0	1
Cc1ccc(/C(O)=C2\C(=O)C(=O)N(c3ccccn3)C2c2ccc(C(C)(C)C)cc2)cc1 (configuration not stated)	44*	-9	-1	0
CCOC(=O)N1CCN(c2cc(NC(C)C)c3c4c(onc24)-c2ccccc2C3=O)CC1	11	71*	1	-1
O=C(/C=C/Nc1ccc(Br)cc1Cl)c1ccco1	94*	11	-4	0
Cc1ccc(-c2cccc3cnc(NC4CCC(C(=O)N5CCCC5)CC4)nc23)cn1 (configuration not stated)	45*!	10	-2	1
CCC(C)NS(=O)(=O)c1cc(Cl)ccc1Cl (configuration not stated)	6	-12	1	0
CCOC(=O)C1=C(C)OC(N)=C(C#N)C1c1ccc(F)cc1 (configuration not stated)	0	6	0	0
CC(C)c1nnc(C2CCN(C(=O)NCc3ccccc3)CC2)o1	5	-2	-1	1
Cc1ccc2c(CSc3nc(N)cc(N)n3)cc(=O)oc2c1	-10	8	1	0
COc1cccc(/C=N/NC(=O)c2cccc(Cn3nc(C)cc3C)c2)c1O	7	57*	-1	0
O=C1c2ccccc2-c2c(Nc3ccccc3)c(=O)[nH]c3cccc1c23	49*	7	0	0
CCc1ccc(-n2c(=S)[nH]c3[nH]ncc3c2=O)cc1	-2	3	0	1
CC1(Cc2ccc(F)cc2)C(=O)Nc2ccc(-c3cccnc3)cc21 (configuration not stated)	38*	6	0	0
O=C(Nc1ccnn1C1CCN(C(=O)C2COc3ccccc3C2)CC1)C1CC1 (configuration not stated)	19	5	1	0
COc1ccccc1C(=O)Nc1nc2ccc3sc(C)nc3c2s1	52*	-19	-2	0

From PubChem
